Screens from PubChem BioAssay.
BoNT A protease: BoNT/A light chain protease inhibitors, primary screen, biochemical, flow cytometry, MLPCN library. multiplex microsphere protease substrate cleavage. hit rate 0.17% among 360,000. AID 588499, 2011. Botulinum neurotoxin type A light chain protease (Clostridium botulinum A str. ATCC 3502). inhibition, % at 10 µM; also: plate controls were buffer without enzyme for full effect and enzyme alone for no effect
Bead autofluor: counter-screen for toxin protease inhibitors: compound fluorescence; compound autofluorescence counterscreen, microsphere flow cytometry; stronger effect = higher value; hit rate 3.1% among 360,000; fluorescence intensity (test concentration not listed); in the data active = fluorescence intensity above about 16000; inconclusive = no clear call, values can overlap the other calls
CCHFV vOTU inh: CCHFV vOTU protease inhibitors, primary screen, biochemical, Pep-AMC substrate, fluorescence | Crimean-Congo hemorrhagic fever virus L polyprotein viral ovarian tumor (vOTU) protease … | inhibition, % at 11.5 µM | hit rate 0.55% among 370,000 | AID 651958, 2012; in the data active = inhibition above about 30%; also: 0% = vehicle wells with enzyme and 100% = no enzyme wells
BoNT F protease: BoNT/F light chain protease inhibitors, primary screen, biochemical, flow cytometry, MLPCN library; Botulinum neurotoxin type F light chain protease (Clostridium botulinum); Multiplex microsphere protease cleavage assay; inhibition, % at 10 µM; hit rate 0.22% among 360,000; in the data active = inhibition above about 35%, passing the limit was not always enough; inconclusive = no clear call, values can overlap the other calls; also: plate controls were buffer without enzyme for full effect and enzyme alone for no effect
Anthrax LF prot: Bacillus anthracis LF protease inhibitors, primary screen, biochemical, multiplex microsphere, MLPCN library. Lethal factor (Bacillus anthracis), P15917. multiplex microsphere protease cleavage assay. inhibition, % at 10 µM. hit rate 0.12% among 360,000. AID 588501, 2011; also: plate controls were buffer without enzyme for full effect and enzyme alone for no effect
Target sequence (P15917 whole entry, looked up): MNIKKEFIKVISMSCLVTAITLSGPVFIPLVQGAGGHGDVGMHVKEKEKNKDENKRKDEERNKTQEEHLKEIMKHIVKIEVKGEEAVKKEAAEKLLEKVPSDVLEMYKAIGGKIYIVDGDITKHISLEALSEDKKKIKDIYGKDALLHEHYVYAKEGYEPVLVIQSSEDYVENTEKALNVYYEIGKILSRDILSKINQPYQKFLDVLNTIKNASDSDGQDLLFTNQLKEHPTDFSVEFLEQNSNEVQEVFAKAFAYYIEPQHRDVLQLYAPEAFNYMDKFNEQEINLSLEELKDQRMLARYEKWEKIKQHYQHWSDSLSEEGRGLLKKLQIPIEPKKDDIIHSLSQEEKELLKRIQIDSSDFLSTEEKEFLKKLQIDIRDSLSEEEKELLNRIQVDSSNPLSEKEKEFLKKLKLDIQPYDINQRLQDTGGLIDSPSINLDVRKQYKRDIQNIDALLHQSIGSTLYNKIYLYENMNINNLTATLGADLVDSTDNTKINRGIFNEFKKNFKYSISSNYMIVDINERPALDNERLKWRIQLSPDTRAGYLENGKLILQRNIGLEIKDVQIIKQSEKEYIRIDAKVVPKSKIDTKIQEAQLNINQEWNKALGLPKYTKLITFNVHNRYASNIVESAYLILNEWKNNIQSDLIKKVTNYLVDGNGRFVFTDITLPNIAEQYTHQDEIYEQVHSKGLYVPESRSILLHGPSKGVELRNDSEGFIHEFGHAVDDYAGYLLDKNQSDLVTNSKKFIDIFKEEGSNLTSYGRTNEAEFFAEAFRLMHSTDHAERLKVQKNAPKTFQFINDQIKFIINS
SARS 3CLpro inh: SARS-CoV 3CLpro protease inhibitors, primary screen, biochemical, quenched FRET; Replicase polyprotein 1ab (Severe acute respiratory syndrome coronavirus), P0C6X7; recombinant SARS-CoV 3CLpro, quenched FRET peptide cleavage; inhibition, % at 6 µM; hit rate 0.14% among 290,000; AID 1706, 2009; in the data active = inhibition above about 12%
Starred values were filed as active, the others as inactive. A selection: hits, their analogues and other compounds. The true share with any hit is near 3.9%. Rule as the data show it, unless noted: active = inhibition above about 30%; inconclusive = no clear call, values can overlap the other calls; inactive = below that.

How did CC(C)N1C(=O)S/C(=C/c2ccc3c(c2)n(C)c(=O)n3C)C1=O do in these assays?
BoNT A protease: -1; Bead autofluor: 6256; CCHFV vOTU inh: -3; BoNT F protease: -8; Anthrax LF prot: -2; SARS 3CLpro inh: -4

How did COc1ccc(CN(CC#Cc2ccc(C)cc2)C(N)=NC(=O)CCc2ccccc2)c(OC)c1 do in these assays?
CCHFV vOTU inh: 9

How did C[C@@H]1[C@@H](O)C[C@@]2(C[C@H](O)c3cc(F)ccc3O2)O[C@H]1c1ccccc1Cl do in these assays?
CCHFV vOTU inh: -4

Results for O=C1CC(N2C(=O)/C(=C/C=C/c3ccccc3)SC2=S)C(=O)N1c1ccccc1 (centres undefined) ?
BoNT A protease: 64*; Bead autofluor: 2114; CCHFV vOTU inh: -5; BoNT F protease: 21; Anthrax LF prot: 35*; SARS 3CLpro inh: -5

What do the screens show for `CCOC(=O)N1CCC(NC(=O)CCc2c(C)nc3nc(C)nn3c2C)CC1`?
BoNT A protease: 0; Bead autofluor: 8266; CCHFV vOTU inh: -7; BoNT F protease: 6; Anthrax LF prot: -3; SARS 3CLpro inh: -1

Results for COc1ccc(-c2c[n+]3c4n2CCCCC4=C(c2ccc(Br)cc2)C3)cc1 ?
BoNT A protease: inconclusive; Bead autofluor: 22490*; CCHFV vOTU inh: -6; BoNT F protease: -16; Anthrax LF prot: 2; SARS 3CLpro inh: 3

What do the screens show for `CCOC(=O)c1ccc(NC(=O)Cn2nnc(-c3ccc(F)cc3)n2)cc1`?
BoNT A protease: -2; Bead autofluor: 23033*; CCHFV vOTU inh: 9; BoNT F protease: -2; Anthrax LF prot: 0; SARS 3CLpro inh: 1

How did CCOC(=O)C1=C(c2ccccc2)N=c2sc(=Cc3cc(OC)c(OC)c(OC)c3)c(=O)n2C1c1cccs1 (centres undefined) do in these assays?
BoNT A protease: 32*; Bead autofluor: 3180; CCHFV vOTU inh: 18; BoNT F protease: 18; Anthrax LF prot: 37*

What do the screens show for `O=C(c1ccc([N+](=O)[O-])cc1)N(Cc1ccc(Cl)cc1Cl)N1C(=O)CCCC1=O`?
BoNT A protease: 2; Bead autofluor: 22479*; CCHFV vOTU inh: 2; BoNT F protease: 5; Anthrax LF prot: -6; SARS 3CLpro inh: 5

How did COc1ccc(C(=O)NCc2cccnc2)cc1 do in these assays?
BoNT A protease: -2; Bead autofluor: 21373*; CCHFV vOTU inh: -5; BoNT F protease: -3; Anthrax LF prot: 1; SARS 3CLpro inh: 1

Results for CNCC1(c2ccccc2)CCCC1 ?
BoNT A protease: 0; Bead autofluor: 3714; CCHFV vOTU inh: 9; BoNT F protease: 8; Anthrax LF prot: -3; SARS 3CLpro inh: 1

What do the screens show for `CCCCNC(=O)C1(C(=O)c2ccc(OC)cc2)CC(c2ccccc2C(F)(F)F)=NO1` (centres undefined)?
CCHFV vOTU inh: 8

What do the screens show for `CCc1nc(SCC(=O)NNC(=O)C2CCCCC2)c2ccccc2n1`?
BoNT A protease: inconclusive; Bead autofluor: 21748*; CCHFV vOTU inh: -5; BoNT F protease: -8; Anthrax LF prot: -2; SARS 3CLpro inh: 1

Results for CNc1ncn(-c2c(C)cccc2C)c(=O)n1 ?
CCHFV vOTU inh: 12

How did O=C1NC2(CCc3ccccc32)C(=O)N1CCOc1ccc(Cl)cc1 (centres undefined) do in these assays?
BoNT A protease: 0; Bead autofluor: 4214; CCHFV vOTU inh: -9; BoNT F protease: 1; Anthrax LF prot: -3; SARS 3CLpro inh: -2

How did O=C(COCc1ccccc1)NC1CCCCN(Cc2ccc(Cl)cc2)C1=O (centres undefined) do in these assays?
CCHFV vOTU inh: 5

Results for C[C@@H]1COc2cc(Br)ccc2S(=O)(=O)N1Cc1cn(CC2CCCCC2)nn1 ?
CCHFV vOTU inh: 3

Results for CCOC(=O)c1c(NC(=O)C(C)Sc2cccc[n+]2[O-])sc2c1CCN(Cc1ccccc1)C2 (centres undefined) ?
BoNT A protease: 45*; Bead autofluor: 8502; BoNT F protease: 12; Anthrax LF prot: 8; SARS 3CLpro inh: 4

What do the screens show for `O=C(N[C@H](Cc1ccccc1)C(=O)NCc1ccccn1)[C@H]1O[C@@H](n2ccc(=O)[nH]c2=O)[C@H](O)[C@@H]1O`?
CCHFV vOTU inh: -17

How did Cc1ccc(S(=O)(=O)NC(=O)CSc2nc3ccccc3s2)cc1 do in these assays?
BoNT A protease: -1; Bead autofluor: 16909*; CCHFV vOTU inh: -13; BoNT F protease: -2; Anthrax LF prot: -1; SARS 3CLpro inh: -5

How did Cc1cccc(NC(=O)/C(C#N)=C\c2cccnc2)c1 do in these assays?
BoNT A protease: -2; Bead autofluor: 17179*; CCHFV vOTU inh: -8; BoNT F protease: -2; Anthrax LF prot: 0; SARS 3CLpro inh: -3

Results for O=c1cc(-c2ccccc2)[nH]c2[nH]n(-c3ccccc3)c(=O)c12 ?
BoNT A protease: -2; Bead autofluor: 17478*; CCHFV vOTU inh: 1; BoNT F protease: -3; Anthrax LF prot: 0; SARS 3CLpro inh: 3

How did O=C(C1COc2ccccc2O1)N1CCN(S(=O)(=O)c2ccccc2)CC1 (centres undefined) do in these assays?
BoNT A protease: -2; Bead autofluor: 4636; CCHFV vOTU inh: -3; BoNT F protease: -3; Anthrax LF prot: 0; SARS 3CLpro inh: 1

Results for COc1ccc(N2C(=O)c3ccccc3NC23CCC(C)CC3)cc1 (centres undefined) ?
BoNT A protease: 0; Bead autofluor: 22907*; CCHFV vOTU inh: -12; BoNT F protease: -1; Anthrax LF prot: 0; SARS 3CLpro inh: 2

What do the screens show for `CCOC(=O)c1csc(NC(=O)C2CCCN(S(=O)(=O)c3cc(OC)ccc3OC)C2)n1` (centres undefined)?
CCHFV vOTU inh: -3

What do the screens show for `COCc1cc(N2CCNC[C@H]2C)ccc1N1CCS(=O)(=O)CC1`?
CCHFV vOTU inh: -5

What do the screens show for `CCOC(=O)c1c(-c2ccccc2)nc2ccccn12`?
BoNT A protease: inconclusive; Bead autofluor: 22802*; CCHFV vOTU inh: -1; BoNT F protease: -1; Anthrax LF prot: 1; SARS 3CLpro inh: -4

What do the screens show for `COc1ccc(Oc2nc3ccccc3n(C)c2=O)cc1`?
BoNT A protease: 0; Bead autofluor: 16246*; CCHFV vOTU inh: -1; BoNT F protease: -2; Anthrax LF prot: -2; SARS 3CLpro inh: 0
